# PubChem BioAssay (Tox21)
# Inconclusive results are not listed. Active and inactive are the calls of the source. The call rests on the fitted dose curve; in most records, active means well fitted activation curve with a large enough effect in the repeat runs; inconclusive means weak or mixed curves; inactive means no such curve, though single readings can be large or run the other way.
# Biological target: Nuclear receptor subfamily 1 group I member 2 (Rattus norvegicus) (UniProt Q9R1A7)
# Assay: Rat pregnane X receptor (rPXR) activation by small molecules, qHTS assay (AID 1346983); further: nearly all actives have a fitted effect of over 20% in size
# Conditions: rPXR luciferase reporter cells, One-Glo luminescence, 24 h; max activation: hits give high values
# Description: National Center for Advancing Translational Sciences [NCATS] NIH Chemical Genomics Center [NCGC] U.S. Environmental Protection Agency [EPA] National Institutes of Environmental Health Sciences [NIEHS] National Toxicology Program [NTP] Assay overview: The Pregnane X receptor (PXR), a ligand activated nuclear receptor plays a critical role in the regulation of genes involved in drug metabolism and transporters. PXR binds xenobiotics and when compounds interact with PXR produces enhanced expression of CYP3A genes. In humans PXR activation and CYP3A4 induction can be problematic due to their interactions with co-medicated drugs and decrease their efficacy or increase their own metabolism. However, there are known species-specific differences with regard to PXR activation that should be taken into account when animal PXR data are extrapolated to humans. A cell based rat PXR (rPXR) assay (developed by Puracyp, Inc., CA) was used to assess the activation of rPXR.
# Assay Protocol Summary: rPXR cells were dispensed at 2,000 per well in 5uL of assay medium into white, solid-bottom 1536-well plates using a Multidrop Combi dispenser (Thermo Scientific). The assay plates were incubated at 37 C for 5hr before transferring 23 nL of test compounds dissolved in DMSO and positive control via Pintool station (Wako). The assay plates were incubated at 37 C for 24 hr. Then 5ul One-Glo assay reagent (Promega) was added to each plate by a Flying Reagent Dispenser (FRD, Aurora Discovery) and following 30 min incubation at room temperature, luciferase activity was quantified on a ViewLux plate reader (Perkin Elmer).
# On the % scale 0 is the no-effect control and ±100 the full control effect; potency means the concentration at half of the fitted maximal effect.
# Chain of Nuclear receptor subfamily 1 group I member 2 (Rattus norvegicus) (Q9R1A7 whole entry, looked up): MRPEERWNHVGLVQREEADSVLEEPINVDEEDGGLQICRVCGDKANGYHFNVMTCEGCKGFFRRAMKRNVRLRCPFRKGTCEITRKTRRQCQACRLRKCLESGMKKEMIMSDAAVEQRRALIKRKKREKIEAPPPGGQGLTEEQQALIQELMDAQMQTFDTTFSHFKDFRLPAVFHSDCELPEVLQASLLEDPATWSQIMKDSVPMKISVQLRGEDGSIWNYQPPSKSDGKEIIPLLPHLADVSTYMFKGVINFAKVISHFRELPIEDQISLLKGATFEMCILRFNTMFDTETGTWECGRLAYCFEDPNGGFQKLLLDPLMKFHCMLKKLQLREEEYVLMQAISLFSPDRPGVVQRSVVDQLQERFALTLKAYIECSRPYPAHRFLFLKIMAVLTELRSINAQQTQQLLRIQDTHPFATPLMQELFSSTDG
SMILES,max activation,Potency
O=P(O)(O)OC[C@H](O)CO,-3.61% (inactive),
O=C(O)C1CCCN1 (stereo not given),-0.193% (inactive),
COc1ccc(/C=C/C(=O)OCCC(C)C)cc1,9.31% (inactive),
CCCCC/C=C\CCC(=O)N[C@H]1[C@H](Oc2c3cc4cc2Oc2ccc(cc2Cl)[C@@H](O[C@@H]2O[C@H](CO)[C@@H](O)[C@H](O)[C@H]2NC(C)=O)[C@@H]2NC(=O)[C@H](NC(=O)[C@@H]4NC(=O)[C@H]4NC(=O)[C@@H](Cc5ccc(c(Cl)c5)O3)NC(=O)[C@H](N)c3ccc(O)c(c3)Oc3cc(O)cc4c3)c3ccc(O)c(c3)-c3c(O[C@H]4O[C@H](CO)[C@@H](O)[C@H](O)[C@@H]4O)cc(O)cc3[C@@H](C(=O)O)NC2=O)O[C@H](CO)[C@@H](O)[C@@H]1O,0.769% (inactive),
C=C(NC(=O)C(=C)NC(=O)c1csc(C2=N[C@@H]3c4csc(n4)[C@H]4NC(=O)c5csc(n5)[C@H]([C@](C)(O)[C@@H](C)O)NC(=O)[C@H]5CSC(=N5)C(=CC)NC(=O)C([C@@H](C)O)NC(=O)c5csc(n5)[C@]3(CC2)NC(=O)[C@H](C)NC(=O)C(=C)NC(=O)[C@H](C)NC(=O)C([C@@H](C)CC)NC2C=Cc3c([C@H](C)O)cc(nc3C2O)C(=O)O[C@@H]4C)n1)C(N)=O (stereo not given in full),-3.21% (inactive),
COC(=O)CC[C@H](N)C(=O)O,-5.81% (inactive),
COC(=O)[C@H]1[C@H]2C[C@@H]3c4[nH]c5cc(OC)ccc5c4CCN3C[C@H]2C[C@@H](OC(=O)/C=C/c2cc(OC)c(OC)c(OC)c2)[C@@H]1OC,-2.27% (inactive),
CNCC(O)c1ccc(OC(=O)C(C)(C)C)c(OC(=O)C(C)(C)C)c1 (stereo not given),0.121% (inactive),
OCCO[C@@H]1[C@@H](O)[C@H](O)[C@@H](CO)O[C@@H]1O,-3.49% (inactive),
COc1ccc(-c2noc(CC(=O)O)c2-c2ccc(OC)cc2)cc1,-3.32% (inactive),
Cc1nc(NS(=O)(=O)c2ccc(N)cc2)nc(C)c1Br,-1.45% (inactive),
CC(=O)N(CC(C)C(=O)O)c1c(I)cc(I)c(N)c1I (stereo not given),-1.91% (inactive),
CCCc1ccc(C(=O)O)cc1,-2.43% (inactive),
CCCCCCCCCCCC(=O)N(CCO)CCO,-2.62% (inactive),
CCOC(=O)C1=C[C@@H](OC(CC)CC)[C@H](NC(C)=O)[C@@H](N)C1,-4.38% (inactive),
CCCOc1ccc2nc(NC(=O)OC)sc2c1,,2.51 µM (active)
COC(=O)CCC[N+](C)(C)C,-0.156% (inactive),
OC[C@H]1OC([S-])[C@H](O)[C@@H](O)[C@@H]1O.[Au+] (stereo not given in full),-6.36% (inactive),
CS(=O)(=O)OCC(O)C(O)COS(C)(=O)=O (stereo not given),-4.2% (inactive),
COC(F)(F)C(Cl)Cl,0.553% (inactive),

SMILES,max activation,Potency
O=P(O)(O)OC[C@H]1O[C@](O)(COP(=O)(O)O)[C@@H](O)[C@@H]1O,-2.72% (inactive),
CCN(CC)CCC(=O)N1c2ccccc2Sc2ccc(Cl)cc21,3.32% (inactive),
CN[C@@H]1[C@H](O[C@H]2[C@H](O[C@H]3[C@H](O)[C@@H](O)[C@H](N=C(N)N)[C@@H](O)[C@@H]3N=C(N)N)O[C@@H](C)[C@]2(O)CO)O[C@@H](CO)[C@H](O)[C@H]1O,-1.72% (inactive),
CNC(C)CCC=C(C)C (stereo not given),2.06% (inactive),
Nc1nc2c(c(=O)[nH]1)N(C=O)C(CNc1ccc(C(=O)N[C@@H](CCC(=O)O)C(=O)O)cc1)CN2 (stereo not given in full),3.43% (inactive),
CC1CC(OC(=O)C(O)c2ccccc2)CC(C)(C)C1 (stereo not given),-1.68% (inactive),
CCCCCCCCCCCCCCCCCC(=O)OC[C@@H](O)[C@H]1OC[C@H](O)[C@H]1O,-0.713% (inactive),
Cc1c(Cl)cccc1Nc1ncccc1C(=O)O,0.0958% (inactive),
O=C(O)CCC/C=C\C[C@@H]1[C@@H](/C=C/[C@@H](O)COc2cccc(C(F)(F)F)c2)[C@H](O)C[C@@H]1O,-3.83% (inactive),
NC(=O)c1ccc[n+]([C@@H]2O[C@H](COP(=O)([O-])OP(=O)(O)OC[C@H]3O[C@@H](n4cnc5c(N)ncnc54)[C@H](O)[C@@H]3O)[C@@H](O)[C@H]2O)c1,-1.3% (inactive),
O=C(NNCS(=O)(=O)O)c1ccncc1,-0.625% (inactive),
CCCCC(=O)N(Cc1ccc(-c2ccccc2-c2nn[nH]n2)cc1)[C@@H](C(=O)O)C(C)C,-1.58% (inactive),
CCN(CC)CCOc1ccc2nc(N(C)C)sc2c1,2.91% (inactive),
FCOC(C(F)(F)F)C(F)(F)F,-0.275% (inactive),
C=CCOc1ccc(CC(=O)O)cc1Cl,-5.29% (inactive),
Cc1ccccc1OCC(O)CNCCOc1ccc(C(N)=O)cc1 (stereo not given),-2.29% (inactive),
O=C(OC[C@H]1O[C@](O)(COC(=O)c2cccnc2)[C@@H](OC(=O)c2cccnc2)[C@@H]1OC(=O)c1cccnc1)c1cccnc1,1.1% (inactive),
CCC(=O)NCCC1CCc2ccc3c(c21)CCO3 (stereo not given),-2.75% (inactive),
CC(C)(CO)[C@@H](O)C(=O)NCCCC(=O)O,-8.61% (inactive),
C=C1CC[C@@H]2[C@](C)(CO)[C@H](O)CC[C@@]2(C)[C@@H]1C/C=C1/C(=O)OC[C@H]1O,-5.66% (inactive),
